# “And” between values parts separate entries of the source, which are not always exact repeats. Identical values can stand only once. Inconclusive results are not listed. Entries that show only a call come without a potency. A structure can be active in one record and inactive in another. The source made the active and inactive calls. Unless noted, calls follow the shape of the dose curve; as a rule, active = well fitted curve in the direction sought with a large enough effect in the repeat runs; inconclusive = weak or mixed curves; inactive = no such curve, though single readings can be large; an effect the other way counts as inactive or inconclusive.
# What was measured:
# [1] = qHTS assay to identify small molecule antagonists of the androgen receptor (AR) signaling pathway using the MDA cell line in the presence of 0.5 nM R1881 - cell viability counter screen (AID 1259242); also: nearly all actives have a fitted effect of over 45% in size; also: potency is read from the fitted curve at half-maximal effect
# Method in brief: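 Live-cell protease activity was measured by CellTiter-Fluor fluorescence after 30 min. Before that, MDA-kb2 MMTV-luciferase cells had 16 hr at 37C without CO2, exposed to test compounds and 0.5 nM R1881 final.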
# [2] = biological target: Estrogen receptor (Homo sapiens) (UniProt P03372); assay: qHTS assay to identify small molecule antagonists of the estrogen receptor alpha (ER-alpha) signaling pathway using the BG1 cell line in the presence of 0.1 nM 17-beta-estradiol (AID 1259244); also: nearly all actives have a fitted effect of over 50% in size; also: potency is read from the fitted curve at half-maximal effect
# Method in brief: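 Luciferase luminescence (ONE-Glo, 30 min at room temperature) was read after 22 hr at 37C exposure to compounds plus 17beta-estradiol at 0.1 nM final. Cells were VM7Luc4E2 with endogenous ER-alpha and an ERE-driven luciferase, pre-cultured 5 days in hormone-depleted medium.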
# [3] = qHTS assay to identify small molecule HDAC inhibitors (AID 1259364); also: top concentration of the series differs between compounds; nearly all actives have a fitted effect of over 45% in size
# Method in brief: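 Luminescence read after 30 min room-temperature HDAC-Glo incubation measures cellular class I/II HDAC activity. Compounds were applied for 2 hr at 37 C to HCT-116 wild-type cells seeded the day before.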
# [4] = qHTS assay to identify small molecule HDAC inhibitors - cell viability counter screen (AID 1259365); also: series mostly up to about 92 µM; nearly all actives have a fitted effect of over 50% in size
# Method in brief: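 Wild-type HCT-116 cells were seeded at 1,500 per well, incubated overnight at 37 C, then exposed to compounds in DMSO for 2hr. Viability was read by CellTiter-Glo luminescence after 30min at room temperature.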
# [5] = qHTS assay to identify small molecule agonists of the sonic hedgehog signaling (Shh) pathway - cell viability counter screen (AID 1259366); also: nearly all actives have a fitted effect of over 50% in size; also: potency is read from the fitted curve at half-maximal effect
# Method in brief: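 NIH/3T3-derived 3T3 Gli1-Luc cells (stable Gli1-responsive firefly luciferase reporter) were seeded, rested 4 hr at 37 C/5% CO2, then exposed to compounds in DMSO for 24 hr; viability was read by CellTiter-Fluor fluorescence in the same wells.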
# [6] = qHTS assay to identify small molecule agonists of the sonic hedgehog signaling (Shh) pathway (AID 1259368; calls by dose curve; also: series mostly up to about 92 µM; nearly all actives have a fitted effect of over 15% in size)
# Method in brief: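 Luminescence was read after 30 min at room temperature with luciferase reagent. Before that, 3T3Gli1-Luc cells (NIH/3T3 clone, stable Gli1-Luc reporter; 2,000/well) were exposed to compounds for 24 hr at 37C, 5% CO2, compounds being added 4 hr post-plating.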
# [7] = qHTS assay to identify small molecule antagonists of the sonic hedgehog signaling (Shh) pathway (AID 1259369; calls by dose curve; also: nearly all actives have a fitted effect of over 45% in size; also: potency is read from the fitted curve at half-maximal effect)
# Method in brief: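 Antagonist mode: compound added to 3T3 Gli1-Luc cells followed by conditioned-medium stimulation, 24 h at 37 C, 5% CO2. Inhibition taken as loss of Gli1-driven luciferase luminescence.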
# [8] = biological target: Estrogen receptor beta (Homo sapiens) (UniProt Q92731); assay: qHTS assay to identify small molecule agonists of the estrogen receptor beta (ER-beta) signaling pathway (AID 1259377; active = well fitted activation curve with a large enough effect in the signal ratio in the repeat runs, not every such curve was filed as active; the % refers to the signal ratio)
# Method in brief: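 ER-beta-UAS-bla HEK293T (GripTite) cells carrying a UAS-driven beta-lactamase reporter, in medium with 2% charcoal-stripped FBS, were exposed to compounds for 16 hr at 37C; LiveBLAzer B/G FRET substrate was then added and fluorescence read after 2 hours at room temperature.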
# [9] = biological target: Estrogen receptor beta (Homo sapiens) (UniProt Q92731); assay: qHTS assay to identify small molecule antagonists of the estrogen receptor beta (ER-beta) signaling pathway (AID 1259378; active = well fitted inhibition curve with a large enough effect in the signal ratio in the repeat runs, not every such curve was filed as active; the % refers to the signal ratio; also: potency is read from the fitted curve at half-maximal effect)
# Method in brief: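 Antagonist mode: compounds added to beta-lactamase reporter HEK293T ER-beta-UAS cells stimulated with E2 (1nM final), 16 hr at 37C. LiveBLAzer B/G FRET substrate, 2 hours room temperature, fluorescence read-out.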
# [10] = qHTS assay to identify small molecule agonists of the androgen receptor (AR) signaling pathway in the presence of an antagonist - cell viability counter screen (AID 1259379); also: nearly all actives have a fitted effect of over 25% in size; also: potency is read from the fitted curve at half-maximal effect
# Method in brief: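 Cytotoxicity counter-screen run in the same wells as the nilutamide-challenged (3.0 µM final) AR agonist assay in MDA-kb2 cells. Compounds tested at 15 concentrations for 16 h, 37 °C without CO2; CellTiter-Fluor fluorescence read.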
# [11] = qHTS assay to identify small molecule agonists of the estrogen receptor beta (ER-beta) signaling pathway - cell viability counter screen (AID 1259380); also: nearly all actives have a fitted effect of over 30% in size; also: potency is read from the fitted curve at half-maximal effect
# Method in brief: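 Cell viability counter screen: CellTiter-Glo luminescence (30 min, room temperature) measured in the same wells as the beta-lactamase readout, after 16 hr compound exposure at 37C of ER-beta-bla HEK293T cells in 2% charcoal-stripped FBS medium.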
# [12] = qHTS assay to identify small molecule antagonists of the estrogen receptor beta (ER-beta) signaling pathway - cell viability counter screen (AID 1259382); also: nearly all actives have a fitted effect of over 55% in size; also: potency is read from the fitted curve at half-maximal effect
# Method in brief: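 Cytotoxicity was measured in the same wells by CellTiter-Glo luminescence after 30 min at room temperature. Cells were ER-beta-bla HEK293T in charcoal-stripped serum, given compound together with 1 nM E2 and incubated 16 h at 37C.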
# [13] = biological target: Estrogen receptor (Homo sapiens) (UniProt P03372); assay: qHTS assay to identify small molecule agonists of the estrogen receptor alpha (ER-alpha) signaling pathway in the presence of an antagonist (AID 1259383; calls by dose curve; also: top concentration of the series differs between compounds; nearly all actives have a fitted effect of over 15% in size)
# Method in brief: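 Agonist-mode confirmation run in the presence of 10.0nM (final) ICI-182,780 antagonist. The reporter was ERE-driven luciferase in VM7Luc4E2 cells, grown in charcoal-stripped serum. Cells were exposed to 15-concentration compound series for 22hr, then ONE-Glo luminescence was read.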
# [14] = qHTS assay to identify small molecule agonists or antagonists of the thyroid stimulating hormone receptor (TSHR) signaling pathway - wild type cell line counter screen (AID 1259384; calls by dose curve)
# Method in brief: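 Counter screen in untransfected Hek293: compounds (15-point titration, triplicate) plus phosphodiesterase inhibitor Ro20-1724 added after 18 h plating; 30 min RT. Intracellular cAMP via competitive d2/cryptate immunoassay, 1 h incubation.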
# [15] = biological target: Thyrotropin receptor (Homo sapiens) (UniProt P16473); assay: qHTS assay to identify small molecule antagonists of the thyroid stimulating hormone receptor (TSHR) signaling pathway (AID 1259385; calls by dose curve; also: nearly all actives have a fitted effect of over 20% in size; also: potency is read from the fitted curve at half-maximal effect)
# Method in brief: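 Antagonist mode: compound-treated TSHR-expressing HEK293 cells were stimulated with 1.5 ng/mL TSH (final) in presence of Ro20-1724 for 30 min at RT. HTRF cAMP detection after 1 h; each compound tested at 15 concentrations, triplicate.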
# [16] = qHTS assay to identify small molecule antagonists of the sonic hedgehog signaling (Shh) pathway - cell viability counter screen (AID 1259367); also: nearly all actives have a fitted effect of over 55% in size; also: potency is read from the fitted curve at half-maximal effect
# Method in brief: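 CellTiter-Fluor signal in conditioned medium-stimulated 3T3 Gli1-Luc cells, 23 hr compound exposure, 37C.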
# [17] = qHTS assay to identify small molecule agonists of the estrogen receptor alpha (ER-alpha) signaling pathway in the presence of an antagonist - cell viability counter screen (AID 1259386); also: nearly all actives have a fitted effect of over 30% in size; also: potency is read from the fitted curve at half-maximal effect
# Method in brief: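 Compounds tested at 15 concentrations for 22 h at 37C alongside 10.0nM (final) ICI-182,780 antagonist, in VM7Luc4E2 cells grown in phenol red-free, charcoal-stripped medium. Viability read by CellTiter-Fluor fluorescence after 1 h reagent incubation.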
# Chain of Thyrotropin receptor (Homo sapiens) (P16473 whole entry, looked up): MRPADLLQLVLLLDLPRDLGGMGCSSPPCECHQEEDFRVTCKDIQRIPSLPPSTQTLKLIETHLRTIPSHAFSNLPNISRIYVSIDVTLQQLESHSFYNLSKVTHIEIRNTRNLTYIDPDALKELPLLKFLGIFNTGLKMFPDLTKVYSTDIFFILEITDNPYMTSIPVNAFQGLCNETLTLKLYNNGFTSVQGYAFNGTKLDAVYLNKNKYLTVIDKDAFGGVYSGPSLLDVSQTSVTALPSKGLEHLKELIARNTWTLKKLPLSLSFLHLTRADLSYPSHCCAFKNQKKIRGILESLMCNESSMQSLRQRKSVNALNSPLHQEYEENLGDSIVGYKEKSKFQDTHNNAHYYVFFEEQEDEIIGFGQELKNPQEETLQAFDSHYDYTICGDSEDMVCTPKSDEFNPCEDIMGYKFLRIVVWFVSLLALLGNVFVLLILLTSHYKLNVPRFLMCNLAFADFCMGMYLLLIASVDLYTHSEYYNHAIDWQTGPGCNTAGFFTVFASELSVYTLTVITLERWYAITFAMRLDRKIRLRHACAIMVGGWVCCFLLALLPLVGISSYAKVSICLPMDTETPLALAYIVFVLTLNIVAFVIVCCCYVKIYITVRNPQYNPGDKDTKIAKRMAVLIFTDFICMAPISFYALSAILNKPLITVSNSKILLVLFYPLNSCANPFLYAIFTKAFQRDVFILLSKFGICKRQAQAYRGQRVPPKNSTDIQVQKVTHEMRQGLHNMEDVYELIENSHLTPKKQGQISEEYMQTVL
# Chain of Estrogen receptor (Homo sapiens) (P03372 whole entry, looked up): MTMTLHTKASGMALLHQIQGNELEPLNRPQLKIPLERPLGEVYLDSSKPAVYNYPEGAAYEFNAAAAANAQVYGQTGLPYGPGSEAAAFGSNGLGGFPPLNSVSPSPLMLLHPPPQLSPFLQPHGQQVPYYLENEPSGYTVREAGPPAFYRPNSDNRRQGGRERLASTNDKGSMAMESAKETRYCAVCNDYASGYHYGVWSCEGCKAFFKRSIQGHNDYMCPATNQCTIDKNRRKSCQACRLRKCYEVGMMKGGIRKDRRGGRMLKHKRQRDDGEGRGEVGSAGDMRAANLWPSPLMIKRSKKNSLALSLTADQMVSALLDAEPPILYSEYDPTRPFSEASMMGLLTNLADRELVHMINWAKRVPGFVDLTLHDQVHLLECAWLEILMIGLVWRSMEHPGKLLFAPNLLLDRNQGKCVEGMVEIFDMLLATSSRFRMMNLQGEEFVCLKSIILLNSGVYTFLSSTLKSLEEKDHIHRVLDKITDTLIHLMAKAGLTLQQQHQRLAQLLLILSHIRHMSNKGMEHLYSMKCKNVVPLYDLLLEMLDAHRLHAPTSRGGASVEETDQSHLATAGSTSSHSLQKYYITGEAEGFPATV
# Chain of Estrogen receptor beta (Homo sapiens) (Q92731 whole entry, looked up): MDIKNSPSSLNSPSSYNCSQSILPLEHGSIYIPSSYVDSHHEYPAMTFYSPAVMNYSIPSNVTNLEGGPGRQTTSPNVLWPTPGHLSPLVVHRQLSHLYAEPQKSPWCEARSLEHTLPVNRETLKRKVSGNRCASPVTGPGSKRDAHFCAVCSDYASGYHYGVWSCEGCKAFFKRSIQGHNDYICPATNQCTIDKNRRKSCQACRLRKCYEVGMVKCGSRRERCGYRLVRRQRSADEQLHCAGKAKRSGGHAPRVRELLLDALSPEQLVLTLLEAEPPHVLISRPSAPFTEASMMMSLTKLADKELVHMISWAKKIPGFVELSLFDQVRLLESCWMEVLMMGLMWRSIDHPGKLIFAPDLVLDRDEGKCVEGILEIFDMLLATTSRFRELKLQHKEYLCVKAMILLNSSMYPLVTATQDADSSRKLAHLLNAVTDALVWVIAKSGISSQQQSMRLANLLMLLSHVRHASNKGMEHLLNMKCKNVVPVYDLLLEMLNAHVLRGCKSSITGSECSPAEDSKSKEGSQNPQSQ
SMILES,Potency [1],Potency [2],Potency [3],Potency [4],Potency [5],Potency [6],Potency [7],Potency [8],Potency [9],Potency [10],Potency [11],Potency [12],Potency [13],outcome [14],Potency [15],Potency [16],Potency [17]
O=C(Nc1ccc(Cl)cc1)Nc1ccc(Cl)c(C(F)(F)F)c1,11.9 µM (active),9.44 µM (active),inactive,inactive,inactive,inactive,7.5 µM (active),inactive,7.5 µM (active),11.9 µM (active),13.3 µM (active),13.3 µM (active),inactive,inactive,26.6 µM (active),–,–
CN1CN(C)CN(C)C1,inactive,inactive,inactive,inactive,inactive,inactive,–,inactive,–,inactive,inactive,inactive,inactive,inactive,inactive,inactive,inactive
COC(=O)CC(C)CCC=C(C)C (stereo unspecified),inactive,inactive,inactive,inactive,inactive,inactive,–,inactive,–,inactive,inactive,inactive,inactive,–,–,inactive,inactive
CCOC(=O)N1CCC(=C2c3ccc(Cl)cc3CCc3cccnc32)CC1,inactive,61.1 µM (active),inactive,inactive,61.1 µM (active),–,43.3 µM (active) and 13.3 µM (active),inactive,15.4 µM (active),–,48.6 µM (active) and 26.6 µM (active),54.5 µM (active),inactive,–,–,inactive,inactive
CCOCN(C(=O)CS(=O)(=O)O)c1c(C)cccc1CC,inactive,inactive,inactive,–,inactive,inactive,–,inactive,–,inactive,inactive,inactive,inactive,inactive,inactive,inactive,inactive
CCCCCCCCCCCCOC(=O)c1cc(O)c(O)c(O)c1,60.9 µM (active),30.5 µM (active) and 34.4 µM (active),inactive,inactive,43.1 µM (active),–,1.21 µM (active) and 2.17 µM (active),–,–,68.3 µM (active) and 61.1 µM (active),34.2 µM (active) and 68.6 µM (active),68.3 µM (active) and 68.6 µM (active),inactive,inactive,68.3 µM (active) and inactive,34.2 µM (active) and 6.11 µM (active),60.9 µM (active)
COc1cccc(CCc2ccccc2OCC(CN(C)C)OC(=O)CCC(=O)O)c1 (stereo unspecified),inactive,inactive,–,inactive,–,inactive,16.8 µM (active),–,–,inactive,23.7 µM (active),21.1 µM (active),inactive,inactive,inactive,inactive,inactive
C=CC(=O)OCC(O)COc1ccccc1 (stereo unspecified),inactive,inactive,–,–,27.3 µM (active),inactive,–,inactive,inactive,–,–,inactive,inactive,–,–,inactive,inactive
C=C(C)C(=O)OCCC[Si](Cl)(Cl)Cl,inactive,–,inactive,inactive,inactive,inactive,–,inactive,inactive,inactive,inactive,inactive,–,inactive,inactive,inactive,inactive
CC(C)C(=O)OCc1ccccc1,inactive,inactive,–,inactive,inactive,inactive,inactive,inactive,inactive,inactive,inactive,inactive,inactive,inactive,inactive,inactive,inactive
CC(O)C#CC(C)O (stereo unspecified),inactive,inactive,–,–,53.9 µM (active),inactive,24.1 µM (active),–,–,inactive,–,–,inactive,inactive,–,60.5 µM (active),inactive
O=Nc1ccc(NO)cc1,inactive,50.5 µM (active),–,inactive,–,–,14.2 µM (active),–,–,–,inactive,inactive,inactive,–,–,–,inactive
CCc1c(C(=O)O)c(=O)cnn1-c1ccc(Cl)cc1,inactive,inactive,–,inactive,inactive,inactive,inactive,inactive,–,inactive,inactive,inactive,inactive,inactive,inactive,inactive,inactive
O=C1NC2CCCCN2C12CCN(CCCN1c3ccccc3CCc3ccc(Cl)cc31)CC2 (stereo unspecified),26.6 µM (active),–,inactive,inactive,26.6 µM (active),inactive,21.1 µM (active),inactive,23.7 µM (active),26.6 µM (active),26.6 µM (active),26.6 µM (active),inactive,inactive,–,29.8 µM (active),29.8 µM (active)
CC(CN(C)C)CN1c2ccccc2CCc2ccccc21 (stereo unspecified),inactive,inactive,inactive,–,inactive,inactive,–,–,–,–,26.6 µM (active),23.7 µM (active),inactive,inactive,29.8 µM (active),inactive,inactive
CCOC(/C=C(\C)CCC=C(C)C)OCC,inactive,inactive,inactive,–,inactive,inactive,–,–,–,inactive,inactive,inactive,inactive,inactive,inactive,inactive,inactive
CCCCC(CC)COC(=O)c1ccc(O)cc1 (stereo unspecified),inactive,–,inactive,inactive,inactive,inactive,–,inactive,21.6 µM (active) and 21.7 µM (active),inactive,61.1 µM (active),68.6 µM (active),–,inactive,inactive,54.3 µM (active),–
CCCCCCCCCCCCCCNCCO,inactive,inactive,–,inactive,inactive,inactive,inactive,–,–,–,26.6 µM (active),inactive,inactive,inactive,23.7 µM (active),inactive,inactive
